From PubChem BioAssay (EPA / NIEHS)
“And” between values parts separate entries of the source, which are not always exact repeats. Equal entries are not always repeated. Inconclusive results are not listed. Where a structure was tested more than once in an assay, its records may differ in their call. The source made the active and inactive calls. How the source made its calls, unless noted: active means hit-call score of the fitted dose curve at least 0.9, where 1 is the maximum; inactive means score below 0.9.

What was measured:
[1] = molecular target: Cellular tumor antigen p53 (Homo sapiens) (UniProt P04637); assay: TOX21_p53_BLA_p2_ratio: Tox21 HCT-116 p53 Agonism Beta-lactamase Assay, Ratio, Phase 2 (AID 2283592; active means hit-call score of the fitted dose curve at least 0.9, where 1 is the maximum)
In short: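 An inducible beta-lactamase reporter in HCT116 cells signals p53 pathway activation. After 16 h chemical exposure at 37C, cells load CCF4-AM substrate for 2 h at room temperature; activity is the cleaved/uncleaved emission ratio relative to DMSO.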

[2] = TOX21_p53_BLA_p3_viability: Viability Assessment in the Tox21 HCT-116 p53 Agonism Beta-lactamase Assay, Phase 3 (AID 2283593; active means hit-call score of the fitted dose curve at least 0.9, where 1 is the maximum;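 further: cells exposed to compound for 16 h before reading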)
In short: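 HCT-116 cells (4000/well) rested 5 h at 37C, then got DMSO compounds by pin tool (217-fold dilution) for 16 h at 37C, 5% CO2. After the bla read, CellTiter-Glo was added and luminescence read at 30 min, room temperature.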

[3] = molecular target: Cellular tumor antigen p53 (Homo sapiens) (UniProt P04637); assay: TOX21_p53_BLA_p3_ratio: Tox21 HCT-116 p53 Agonism Beta-lactamase Assay, Ratio, Phase 3 (AID 2283596; active means hit-call score of the fitted dose curve at least 0.9, where 1 is the maximum)
In short: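 HCT116 p53-bla cells (4000/well) given compound in DMSO (217-fold dilution) after 5 h, incubated 16 h at 37C. CCF4-AM substrate 2 h at room temperature; 460/530 nm emission ratio, gain fitted against DMSO.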

[4] = TOX21_p53_BLA_p4_viability: Viability Assessment in the Tox21 HCT-116 p53 Agonism Beta-lactamase Assay, Phase 4 (AID 2283597; active means hit-call score of the fitted dose curve at least 0.9, where 1 is the maximum;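 further: hits lower the luminescence signal meaning cytotoxicity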)
In short: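 Compound exposure of HCT116 cells lasts 16 h at 37C, 5% CO2, with DMSO stocks diluted 217-fold. Cellular ATP is then quantified by CellTiter-Glo luminescence after 30 min at room temperature.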

[5] = molecular target: Cellular tumor antigen p53 (Homo sapiens) (UniProt P04637); assay: TOX21_p53_BLA_p5_ratio: Tox21 HCT-116 p53 Agonism Beta-lactamase Assay, Ratio, Phase 5 (AID 2283599; active means hit-call score of the fitted dose curve at least 0.9, where 1 is the maximum)
In short: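 HCT-116 cells carrying a p53-inducible beta-lactamase reporter were seeded at 4000 cells/well and dosed after 5 h with compound in DMSO (217-fold dilution). After 16 h at 37C, CCF4-AM substrate was added for 2 h, and the 460/530 nm emission ratio was scored as gain-of-signal versus DMSO.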

[6] = TOX21_p53_BLA_p5_viability: Viability Assessment in the Tox21 HCT-116 p53 Agonism Beta-lactamase Assay, Phase 5 (AID 2283600; active means hit-call score of the fitted dose curve at least 0.9, where 1 is the maximum)
In short: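 Counter-readout for cytotoxicity: ATP-dependent luminescence from CellTiter-Glo, read in the beta-lactamase wells after 30 min at RT, following a 16 h compound exposure at 37C.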

[7] = molecular target: Cellular tumor antigen p53 (Homo sapiens) (UniProt P04637); assay: TOX21_p53_BLA_p4_ratio: Tox21 HCT-116 p53 Agonism Beta-lactamase Assay, Ratio, Phase 4 (AID 2283601; active means hit-call score of the fitted dose curve at least 0.9, where 1 is the maximum)
In short: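 HCT116 cells carrying an inducible beta-lactamase reporter were plated at 4000 cells/well, rested 5 h, then exposed to compounds in DMSO (217-fold dilution) for 16 h at 37C. CCF4-AM substrate was loaded 2 h at room temperature; 460/530 nm emission ratio scored gain-of-signal versus DMSO.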

[8] = CCTE_Padilla_ZF_144hpf_TERATOSCORE: (Legacy) CCTE's 144 Hour Post-fertilization zebrafish Assay Teratoscore, Padilla Lab (AID 2283679);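 further: zebrafish embryos with chorions exposed by immersion from 6-8 hpf to 5 dpf with daily renewal; teratogenicity score from eye scoring of death hatching and malformations at 144 hpf; higher score means more developmental defects relative to DMSO baseline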
In short: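 Larvae scored by eye at 144 hpf for death, hatching and malformations after a day in clean Hanks'. Before that, daily-renewed exposure at 80 uM (0.4% DMSO, 26C) from roughly 6-8 hpf through 5 dpf, 4 embryos per chemical.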

[9] = CCTE_Shafer_MEA_dev_firing_rate_mean: CCTE's Neural Network Formation Assay for Mean Firing Rate, Shafer Lab (AID 2284031);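 further: curve fitted for loss of firing so AC50 reflects decreased mean firing rate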
In short: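 Primary rat cortical neurons on 48-well MEA plates, exposed from plating day 0 with dosing renewed on DIV 5 and 9. Mean well firing rate over active electrodes, recorded days 5, 7, 9, 12, summarised as trapezoidal AUC.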

[10] = CCTE_Shafer_MEA_dev_per_burst_spike_percent: CCTE's Neural Network Formation Assay for Percent of Spikes in a Burst, Shafer Lab (AID 2284032);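 further: fitted as a decrease in burst spike percentage below DMSO baseline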
In short: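 Rat primary cortical neurons on 16-electrode MEA wells, dosed from plating day 0 for 12 days with renewal on DIV 5 and 9; spikes-in-bursts percentage averaged over bursting electrodes, collapsed as AUC across days 5, 7, 9, 12; loss direction versus DMSO.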

[11] = CCTE_Shafer_MEA_dev_active_electrodes_number: CCTE's Neural Network Formation Assay for Number of Active Electrodes, Shafer Lab (AID 2284040; active means hit-call score of the fitted dose curve at least 0.9, where 1 is the maximum;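 further: potency for loss of active electrodes versus DMSO so lower counts are hits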)
In short: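 Primary rat cortical neurons on 16-electrode MEA wells, exposed from day 0 through day 12 with compound renewed at DIV 5 and 9 feeds. Active electrodes (mean firing ≥5 spikes/min) counted at DIV 5, 7, 9, 12; trapezoidal AUC across days, loss-of-signal versus DMSO.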

[12] = CCTE_Shafer_MEA_dev_burst_rate: CCTE's Neural Network Formation Assay for Burst Rate, Shafer Lab (AID 2284042);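 further: potency for loss of burst rate below DMSO control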
In short: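 Exposure ran continuously over 12 days of network development in rat cortical cultures, with compound refreshed during full media changes on DIV 5 and 9. Single-electrode bursts per recording time, well-mean over active electrodes, trapezoidal AUC across days 5–12, fitted downward relative to DMSO.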

[13] = CCTE_Shafer_MEA_dev_bursting_electrodes_number: CCTE's Neural Network Formation Assay for Number of Bursting Electrodes, Shafer Lab (AID 2284043; active means hit-call score of the fitted dose curve at least 0.9, where 1 is the maximum;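 further: potency is for loss of bursting electrodes relative to DMSO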)
In short: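 Primary rat cortical neurons were cultured on PEI-coated 48-well MEA plates (16 electrodes/well) and exposed from plating through day 12, with compound renewed at feeds on DIV 5 and 9. Electrodes bursting ≥1 per 2 min were counted on DIV 5, 7, 9, 12; trapezoidal AUC taken.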

[14] = CCTE_Shafer_MEA_dev_per_burst_interspike_interval: CCTE's Neural Network Formation Assay for Burst Interspike Interval, Shafer Lab (AID 2284044);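 further: mean spike spacing inside bursts as AUC over recordings on days 5 7 9 12; potency for a decrease of within-burst interspike interval below DMSO level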
In short: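 Developmental network-formation MEA in primary rat cortical cultures with exposure spanning days 0–12. Within-burst ISI is averaged per well and integrated across recording days by area under the curve, with DMSO as negative control baseline.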

[15] = CCTE_Shafer_MEA_dev_burst_duration_mean: CCTE's Neural Network Formation Assay for Mean Burst Duration, Shafer Lab (AID 2284045)
In short: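 Primary rat cortical neurons on PEI-coated 16-electrode MEA wells, exposed from plating through day 12 with compound renewed at DIV 5 and 9; spontaneous activity recorded days 5, 7, 9, 12. Well-mean burst duration collapsed as trapezoidal AUC, fitted for loss versus DMSO.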

[16] = CCTE_Shafer_MEA_dev_interburst_interval_mean: CCTE's Neural Network Formation Assay for Mean Interburst Interval, Shafer Lab (AID 2284046);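 further: well-mean interburst interval of bursting electrodes as AUC over four recording days; curve fitted for decrease in interburst interval relative to DMSO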
In short: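 Primary rat cortical neurons on PEI-coated 48-well MEA plates (laminin added with cells at plating) (16 electrodes/well), exposed from plating day 0 with renewal at DIV 5 and 9. Mean inter-burst interval averaged over bursting electrodes, AUC across days 5, 7, 9, 12; DMSO baseline.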

[17] = CCTE_Shafer_MEA_dev_inter_network_spike_interval_mean: CCTE's Neural Network Formation Assay for Mean Inter-network Spike Interval, Shafer Lab (AID 2284047);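 on AC50: potency for a decrease in mean inter-network spike interval below DMSO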
In short: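 Mean time between consecutive network-spike peaks, recorded extracellularly (adaptive spike detection) on DIV 5, 7, 9 and 12, summarized as trapezoidal AUC. Rat cortical cultures on MEAs dosed continuously days 0–12, re-dosed at feeds; loss-of-signal fit relative to DMSO.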

[18] = CCTE_Shafer_MEA_dev_network_spike_number: CCTE's Neural Network Formation Assay for Number of Network Spikes, Shafer Lab (AID 2284048);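 further: synchronized bursts across electrodes counted on days 5 7 9 12 and integrated as AUC; fit as a loss of signal meaning fewer network spikes than DMSO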
In short: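 Primary rat cortical neurons were seeded at 1.5 x 10^5 cells/well on PEI-coated 16-electrode MEA wells with laminin, exposed from plating day 0, compound renewed at DIV 5 and 9. Network spikes were recorded on days 5, 7, 9, 12 and summarized as trapezoidal AUC versus DMSO.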

[19] = CCTE_Shafer_MEA_dev_network_spike_peak: CCTE's Neural Network Formation Assay for Mean Number of Electrodes in Network Spike, Shafer Lab (AID 2284049);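 further: fitted for loss of signal meaning fewer electrodes in network spikes than DMSO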
In short: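 Continuous 12-day exposure of rat cortical cultures, starting at plating, on MEA plates. Endpoint: electrodes participating in network-spike peaks, AUC across DIV 5–12, DMSO as negative control.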

[20] = CCTE_Shafer_MEA_dev_spike_duration_mean: CCTE's Neural Network Formation Assay for Mean Spike Duration, Shafer Lab (AID 2284051);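 further: mean network spike duration pooled as area under curve over DIV 5 to 12 recordings; potency for a decrease in mean network spike duration versus DMSO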
In short: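 Spontaneous activity was recorded on days 5, 7, 9 and 12 from rat cortical cultures grown on microelectrode arrays and dosed continuously from day 0, with media and compound renewed after the DIV 5 and 9 recordings. Network-spike duration was collapsed by area under the curve.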

[21] = CCTE_Shafer_MEA_dev_network_spike_duration_std: CCTE's Neural Network Formation Assay for Standard Deviation of Network Spike Duration, Shafer Lab (AID 2284052);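 further: hits are decreases in network spike duration SD versus DMSO vehicle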
In short: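 Network spike duration variability was collapsed across recordings on days 5, 7, 9 and 12 by trapezoidal area-under-curve and fitted downward against DMSO. Cultures were rat cortical neurons on PEI-coated MEA plates, dosed continuously from plating, refed with compound DIV 5/9.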

[22] = CCTE_Shafer_MEA_dev_per_network_spike_spike_number_mean: CCTE's Neural Network Formation Assay for Mean Number of Spikes in a Network Spike, Shafer Lab (AID 2284053);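 further: fitted as decrease in spikes per network spike relative to DMSO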
In short: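 Mean spike count within each network spike, taken in a 0.05 s window at its peak, was recorded on days 5, 7, 9 and 12 and integrated as trapezoidal area under the curve. Rat cortical cultures on MEA plates received continuous compound from day 0, refreshed at medium changes on DIV 5 and 9.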

[23] = CCTE_Shafer_MEA_dev_per_network_spike_spike_percent: CCTE's Neural Network Formation Assay for Percent of Spikes in a Network Spike, Shafer Lab (AID 2284054)
In short: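 Primary rat cortical neurons on 16-electrode MEA wells (PEI-coated, laminin at plating), exposed from day 0 with renewal at DIV 5 and 9; spikes within 0.05 s of network-spike peaks over total spikes, AUC across days 5, 7, 9, 12.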

[24] = CCTE_Shafer_MEA_dev_LDH: CCTE's Lactate Dehydrogenase Assay for Cytotoxicity in the Neural Network Formation Assay, Shafer Lab (AID 2284068; active means hit-call score of the fitted dose curve at least 0.9, where 1 is the maximum;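 further: exposure for twelve days from plating with re-dosing on DIV 5 and 9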)
In short: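 Primary rat cortical neurons were cultured on PEI-coated MEA plates and exposed from plating through day 12, with compound renewed at medium changes on DIV 5 and 9. LDH activity was read spectrophotometrically; loss of signal versus DMSO indicates reduced viability.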

[25] = CCTE_Shafer_MEA_dev_AB: CCTE's Alamar Blue Assay for Cytotoxicity in the Neural Network Formation Assay, Shafer Lab (AID 2284083; active means hit-call score of the fitted dose curve at least 0.9, where 1 is the maximum;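 further: resazurin reduction fluorescence as viability of cultured neurons; twelve days of exposure from plating with re-dosing on DIV 5 and 9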)
In short: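 Resazurin fluorescence, relative to DMSO, gauges viability after twelve days of exposure that began at plating of rat cortical neurons (1.5 x 10^5 cells/well, 48-well MEA); treatment renewed with full medium exchange on DIV 5 and 9.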

[26] = CCTE_Shafer_MEA_dev_mutual_information_norm: CCTE's Neural Network Formation Assay for Mutual Information Normalization, Shafer Lab (AID 2284091);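 further: mutual information between electrodes summarised as area under curve across four recording days; potency is for a decrease in mutual information relative to DMSO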
In short: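 Rat cortical cultures, 48-well MEA, continuous exposure DIV 0–12 with full media/compound change DIV 5 and 9. Readout: inter-electrode mutual information, AxIS adaptive spike detection; AUC across DIV 5/7/9/12 recordings; DMSO baseline, negative fitting direction.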

[27] = CCTE_Shafer_MEA_dev_correlation_coefficient_mean: CCTE's Neural Network Formation Assay for Mean Correlation Coefficient, Shafer Lab (AID 2284093);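 further: well mean pairwise spike train correlation integrated as AUC over recording days 5 to 12; potency fitted for loss of correlation relative to DMSO vehicle wells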
In short: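 Primary rat cortical neurons on PEI-coated 48-well MEA plates (16 electrodes/well) were exposed from plating day 0 through DIV12, with compound renewed at DIV5 and 9. Pairwise spike correlations were averaged per well; trapezoidal AUC across DIV5, 7, 9, 12.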

Measured: AC50

Cellular tumor antigen p53 (Homo sapiens), sequence (P04637 whole entry, looked up): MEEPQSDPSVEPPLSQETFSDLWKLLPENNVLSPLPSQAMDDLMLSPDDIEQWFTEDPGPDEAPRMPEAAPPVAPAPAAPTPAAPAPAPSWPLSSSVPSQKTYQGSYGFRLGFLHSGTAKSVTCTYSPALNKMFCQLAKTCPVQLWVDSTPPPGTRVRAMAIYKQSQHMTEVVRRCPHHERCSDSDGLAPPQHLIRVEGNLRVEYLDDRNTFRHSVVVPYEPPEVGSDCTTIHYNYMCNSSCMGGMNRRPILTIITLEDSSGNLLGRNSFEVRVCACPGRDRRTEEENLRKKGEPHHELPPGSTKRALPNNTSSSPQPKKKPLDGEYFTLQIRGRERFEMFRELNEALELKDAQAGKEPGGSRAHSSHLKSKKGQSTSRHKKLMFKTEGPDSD

CC[C@H](C)C(=O)O[C@H]1CCC=C2C=C[C@H](C)[C@H](CC[C@@H]3C[C@@H](O)CC(=O)O3)[C@H]21
active: [8] 8.02 nM and 2.39 nM | [9] 1.41 µM and 8.96 µM | [10] 1.4 µM and 2.83 µM | [11] 1.15 µM and 875 nM | [12] 253 nM and 2.69 µM | [13] 924 nM and 911 nM | [14] 3.11 µM and 8.52 µM | [16] 3.03 µM and 2.52 µM | [17] 696 nM | [18] 71.9 nM and 226 nM | [19] 960 nM and 912 nM | [20] 1.05 µM and 983 nM | [21] 665 nM and 700 nM | [22] 940 nM and 915 nM | [23] 277 nM and 554 nM | [24] 215 nM | [25] 687 nM and 2.01 µM | [26] 353 nM and 881 nM | [27] 571 nM and 928 nM
inactive: [1] | [2] | [3] | [4] | [5] | [6] | [7] | [15] | [17]
